Compound activity as filed in PubChem.
Cruzain Triton: blocks cruzain activity in presence of Triton detergent. Potency, µM, for inactives: max response, negative = inhibition, usual class: inhibitors. 0.43% of 200,000 active. P25779. AID 1478. purified cruzain, Z-FR-AMC fluorescence, 0.01% Triton;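 also: plate controls were neutral wells for no effect and buffer without enzyme for full effect; nearly all actives have a fitted effect of over 40% in size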
Target sequence (P25779 123-467 limits assumed): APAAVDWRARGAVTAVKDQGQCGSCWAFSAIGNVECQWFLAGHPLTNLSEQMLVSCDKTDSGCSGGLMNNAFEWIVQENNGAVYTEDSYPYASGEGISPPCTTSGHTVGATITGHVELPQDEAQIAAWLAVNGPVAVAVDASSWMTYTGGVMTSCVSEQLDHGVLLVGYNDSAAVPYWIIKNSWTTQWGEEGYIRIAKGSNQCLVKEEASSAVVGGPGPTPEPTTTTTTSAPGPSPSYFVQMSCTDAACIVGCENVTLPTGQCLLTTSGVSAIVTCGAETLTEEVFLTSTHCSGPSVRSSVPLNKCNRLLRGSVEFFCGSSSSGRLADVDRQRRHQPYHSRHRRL
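Enzyme 1.5 nM, Z-FR-AMC 2 uM, NaOAc 100 mM pH 5.5, DTT 5 mM, Triton X-100 0.01%; 15 min RT compound preincubation; kinetic ex360/em450, 60 s delta.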
Cruzain noTriton: inhibitors of Trypanosoma cruzi cruzain without detergent; purified cruzain, Z-FR-AMC fluorescence, no detergent; Potency, µM, for inactives: max response, negative = inhibition, actives largely listed as inhibitors; 2.3% of 200,000 active; AID 1476;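 also: plate controls were enzyme without inhibitor for no effect and buffer without enzyme for full effect; nearly all actives have a fitted effect of over 40% in size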
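Purified cruzain at 1.5 nM, pre-incubated 15 min with compound at room temperature in 100 mM sodium acetate pH 5.5, 5 mM DTT, 0.00005% Triton X-100. Reaction started with 2 uM Z-FR-AMC; AMC fluorescence increase over 60 s gives rate.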
* hit, by the source's call; ? = inconclusive. Most compounds without a hit are left out; they make up all but 2.6% or so of the library. Calls follow the shape of the dose curve; as a rule, active = well fitted curve in the direction sought with a large enough effect; inconclusive = small, poorly fitted or top-dose-only effect, or another doubt; inactive = no such curve, though single readings can be large; an effect the other way counts as inactive or inconclusive. Potency is read from the fitted curve at half-maximal effect.

SMILES	Cruzain Triton	Cruzain noTriton
C=CCOC(=O)/C(=C/c1ccco1)NC(=O)/C=C/c1ccccc1	28µM*	-28%
O=C(c1ccco1)c1cc2c(ccc3ccccc32)oc1=O	4%	-4%
Cn1c2c(c(=O)c3ccccc31)C[C@@H](O)C(C)(C)O2	5%	-15%
COc1ccc(Cn2c(C(=O)O)c(CNCc3ccc(C)o3)c3ccc(OC)cc32)cc1	-4%	6%
COc1ccc(N(Cc2cccs2)C(=O)c2ccco2)cc1	-4%	-3%
COC(=O)c1ccc(N2C(=O)Cc3cc(OC)c(OC)cc3C2c2ccc(F)cc2)cc1 (configuration not stated)	-7%	?
CCc1ccc(NC(=O)Cn2c(=O)c3cc(Cl)ccc3n3nncc23)cc1	-1%	9%
CC(C)(C)C1CCc2c(sc(NC(=O)c3cccs3)c2C(N)=O)C1 (configuration not stated)	3%	13µM*
N#C/C(=C\c1ccc(-c2ccccc2Cl)o1)C(=O)Nc1nc2ccccc2s1	-5%	?
O=C(N/N=C/C=C/c1ccco1)c1cccnc1	-10%	-3%
Cc1ccc(-c2nc(SCCOc3ccccc3C)n3[nH]c(=O)cc3n2)cc1	4%	-10%
c1cc2c(cc1Nc1nc(-c3ccc4c(c3)OCO4)cs1)OCCO2	0%	10µM*
CCOC(=O)c1c(S(=O)(=O)NCC(=O)Nc2cccc(CC)c2)c(C)n(C)c1C	1%	5%
Cc1nn(C(=O)c2cccs2)c(C)c1CN1C(=O)c2ccccc2C1=O	1%	20µM*
COCC(=O)N1CCC2(CC1)CCN(C(=O)Nc1cccc(C#N)c1)CC2	3%	16%
O=C(Nc1cccc(C(F)(F)F)c1)c1cc(CN2CCOCC2)on1	0%	12%
CS(=O)(=O)Nc1nnc(SCC(=O)Nc2cccc([N+](=O)[O-])c2)s1	-5%	9%
COc1ccc(CN(Cc2ccco2)c2cnc(S(C)(=O)=O)nc2C(=O)Nc2ccc(C)c(Cl)c2)cc1	-2%	7.9µM*
CCN(CC)c1ccc(-c2nc(-c3ccco3)no2)cc1[N+](=O)[O-]	-4%	16µM*
CSCC[C@H](NC(=O)OCc1ccccc1)C(=O)O	-2%	-1%
COc1ccccc1CNC(=O)c1ccc2c(c1)N(Cc1ccc(C)cc1)CCS2	-6%	?
O=C(N/N=C/C=C\c1ccccc1[N+](=O)[O-])c1ccccn1	-9%	4%
Cc1nn(-c2ccccc2)c(N2CCCC2)c1/C=N/NC(=S)Nc1ccccc1C(F)(F)F	-7%	?
O=[N+]([O-])c1cccc2ccc(/C=C/c3ccc(F)cc3)nc12	-6%	-10%
CCCCC(=O)N(C)C	5%	1%
SMILES	Cruzain Triton	Cruzain noTriton
Cc1cc(NCCCO)n2c(nc3ccccc32)c1C#N	-15%	32µM*
COC(=O)c1ccc(NC(=O)C(=O)NCCc2sc(-c3cccc(F)c3)nc2C)cc1	0%	-9%
Brc1cccc(-c2nnc(SCc3nc4ccccc4[nH]3)o2)c1	14µM*	13µM*
O=C(NCc1ccccc1)c1ccc2c(c1)N(Cc1cccc(Cl)c1)C(=O)c1ccccc1S2(=O)=O	-3%	?
Brc1cc2c(cc1/C=N/Nc1nc3ccccc3s1)OCO2	-6%	20µM*
O=C(CSc1nnc(-c2c[nH]c3ccccc23)o1)N(Cc1ccccc1)c1ccc(F)cc1	-5%	13µM*
COc1ccc(NC(=O)CSc2nc3ccccc3cc2Cc2ccccc2)cc1	-2%	?
O=C=Nc1ccc(Cc2ccc(N=C=O)cc2)cc1 (tested in a mixture with another compound)	0%	3%
c1ccc2c(c1)nc(Nc1ccc3c(c1)OCO3)c1nnnn12	-2%	25µM*
COc1ccc2c(c1)O[C@@H](c1ccc3c(c1)OCO3)[C@H](OC(=O)NS(=O)(=O)c1ccc(C)cc1)C2=O	4%	1%
Cc1occc1C(=O)N=Nc1c(O)[nH]c2ccc(Br)cc12	-3%	13µM*
Cc1cc(=O)oc2c(N)c(O)ccc12	2%	-16%
CC1Cc2ccccc2N1Cc1cc(=O)n2ccsc2n1 (configuration not stated)	-2%	?
Cc1ccccc1Nc1nc(-c2sc(NC(=O)c3cccc(Cl)c3)nc2C)cs1	2%	6.3µM*
COc1ccccc1NC(=O)c1c(Nc2ccccc2C)sc(C(=O)Nc2cccc(Cl)c2)c1N	2%	3.2µM*
CCn1c2ccccc2c2cc(NC(=O)CSc3nnc(-c4ccccc4)o3)ccc21	3%	20µM*
Cc1cccc(NC(=O)CN2C(=O)COc3ccc(S(=O)(=O)Nc4ccccc4)cc32)c1C	3%	?
O=C=Nc1ccc(Cc2ccc(N=C=O)cc2)cc1	-19%	16µM*
O=C(Oc1ccc(F)cc1)c1nc(SCc2ccccc2F)ncc1Cl	0%	-5%
CC(C)Oc1ccc(C(=O)Nc2ccc(N3CCCC3)cc2)cc1	-28%	4µM*
Nc1nc(Nc2ccccc2)nc2ccccc12	?	25µM*
CCCCCn1c(CNC(=O)c2cccs2)nc2ccccc21	-5%	17%
O=C1CCC/C(=N/NC(=O)c2ccc(CN3c4cccc5cccc(c45)S3(=O)=O)cc2)C1	-5%	-2%
Cc1cccc(-c2nc(SCCCOc3ccc(Cl)c(C)c3)n3[nH]c(=O)cc3n2)c1	3%	-9%
CCOC(=O)c1ccc(NC(=O)C2=C(C)C(=O)OC23CCN(C(C)C)CC3)cc1	0%	-5%
SMILES	Cruzain Triton	Cruzain noTriton
COc1ccc2[nH]c3c(NCCN(C(C)C)C(C)C)ncnc3c2c1	?	13µM*
O=C(COc1cc(Cl)c(Cl)cc1Cl)NC(=O)Nc1ccc2c(c1)OCCO2	-2%	20µM*
CCOC(=O)c1c(-c2ccc(C)cc2)csc1NC(=O)C1CC=CCC1C(=O)O (configuration not stated)	-6%	?
COc1ccc(-c2cc(=O)oc3c4c(ccc23)OCN(Cc2ccccc2)C4)cc1	-25%	25µM*
CC1=C2[C@H](/C=C(\C)C(=O)O)CC[C@@H](C)[C@H]2CC1	-5%	4%
Cc1ccc(C(=O)NCCc2csc(-c3cccc(F)c3)n2)cc1C	-9%	?
NC(=O)C1CCN(S(=O)(=O)c2ccc(N3CCCCS3(=O)=O)cc2)CC1	-1%	4%
CC(C)(C)c1ccc(C(=O)NC(Cc2c[nH]c3ccccc23)C(=O)OCC(=O)c2ccccc2)cc1 (configuration not stated)	-9%	?
Cc1ccc(-c2c3c(=O)n(C)c(=O)n(C)c3c3c(C(F)(F)F)nc4ccccc4n23)cc1	-1%	?
